In PubChem BioAssay (NCI):
Compounds without any hit were thinned out: in the full panel of roughly 83,000, 20% have a hit.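 Testing used 96-well plates and a 48-hour single-concentration exposure. Example: -40 means 40% of the starting cells died.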 Calls of active or inactive are those of the source. The calls were made as follows: active = growth percent below 10; inactive = the rest.

Experiments:
Assay in all cases: NCI-60 one-dose screen, 48 h (100 = growth as untreated, 0 = no growth, -100 = all killed)
Settings in all cases: 10 µM unless noted
HCT-15 colon = system: HCT-15 colon
HT29 colon = system: HT29 colon
SNB-19 CNS = system: SNB-19 CNS
U251 CNS = system: U251 CNS
PC-3 prostate = system: PC-3 prostate
SK-MEL-5 melanoma = system: SK-MEL-5 melanoma
UACC-62 melanoma = system: UACC-62 melanoma
LOX IMVI melanoma = system: LOX IMVI melanoma
SK-MEL-28 melanoma = system: SK-MEL-28 melanoma

Measured: growth

Cc1ccc(S(=O)(=O)NC(=O)n2cc(-c3ccncc3)c(-c3ccc(Cl)c(O)c3)n2)cc1
inactive: HCT-15 colon 107% | HT29 colon 101% | SNB-19 CNS 117% | U251 CNS 111% | PC-3 prostate 95.3% | SK-MEL-5 melanoma 100% | UACC-62 melanoma 85.2% | LOX IMVI melanoma 93.4% | SK-MEL-28 melanoma 130%

COc1cc(-c2nn(-c3cccc(NC(=O)c4ccccc4)c3)cc2-c2ccncc2)ccc1Cl
active: HT29 colon 2.03% | SK-MEL-5 melanoma -49.4%
inactive: HCT-15 colon 19.2% | SNB-19 CNS 50% | U251 CNS 13.5% | PC-3 prostate 10.5% | UACC-62 melanoma 32.5% | LOX IMVI melanoma 17.4% | SK-MEL-28 melanoma 34.4%

Cc1ccc(S(=O)(=O)NCCNc2nccc(-c3c(-c4cccc(N)c4)nc4sccn34)n2)cc1
inactive: HCT-15 colon 92.1% | HT29 colon 91.7% | SNB-19 CNS 104% | U251 CNS 101% | PC-3 prostate 84.5% | SK-MEL-5 melanoma 84.6% | UACC-62 melanoma 79.4% | LOX IMVI melanoma 95% | SK-MEL-28 melanoma 107%

Brc1cccc(-c2cc(-c3ccc4c(c3)OCCCO4)[nH]n2)c1
inactive: HCT-15 colon 29.7% [25 µM] | HT29 colon 12.7% [25 µM] | SNB-19 CNS 72.2% [25 µM] | U251 CNS 47.4% [25 µM] | PC-3 prostate 55.9% [25 µM] | SK-MEL-5 melanoma 39.1% [25 µM] | UACC-62 melanoma 60.2% [25 µM] | LOX IMVI melanoma 43.9% [25 µM] | SK-MEL-28 melanoma 76.5% [25 µM]

COc1cc(-c2nn(-c3cccc(NC(=O)c4cccc(C(F)(F)F)c4)c3)cc2-c2ccncc2)ccc1Cl
inactive: HCT-15 colon 12.8% | SNB-19 CNS 47.3% | U251 CNS 13.1% | UACC-62 melanoma 27.2% | LOX IMVI melanoma 11.4% | SK-MEL-28 melanoma 32.5%
active: HT29 colon -12.1% | PC-3 prostate 4.39% | SK-MEL-5 melanoma -33%
